# Bioassay records from PubChem BioAssay.
# Beta2AR agonist: human beta-2 adrenergic receptor agonism by FAP | P07550 | Am2.2-beta2AR cells, FAP receptor internalization, flow cytometry | response, % (no concentration beside the values) | 340,000 compounds, 0.43% hits | AID 504454;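 active = response above a set limit, near 3 SD of response in nonfluorescent compounds, cut at about 42% in these data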
# Granule exo inh: blocks lytic granule exocytosis; inhibition, % at 10 µM; TALL-104 LAMP-1 surface exposure, flow cytometry; cells stimulated with thapsigargin and PMA; 360,000 compounds, 0.66% hits;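 active = inhibition above about 55%, limit read from the data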
# NadD block: blocks S. aureus nicotinate mononucleotide adenylyltransferase; 360,000 compounds, 0.78% hits; AID 602399; inhibition, % at 20 µM; purified NadD enzyme, colorimetric absorbance read-out; in the data active = inhibition above about 26%
# GRK2 aptamer HTS: blocks RNA aptamer binding to human GRK2 | 330,000 compounds, 0.59% hits | AID 488847 | inhibition of aptamer binding, % at 10 µM | bead flow cytometry, FAM-aptamer displacement from GRK2 | P25098;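 active = inhibition of aptamer binding above 40%, roughly 3 SD of noise, on plates passing a quality check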;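 also: median bead fluorescence of bound FAM aptamer so fluorescent compounds give negative values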
# PP1 inh: counter-screen for PP5 inhibitors: inhibitors of human PP1-alpha; purified PP1alpha, OMFP fluorescence; inhibition, % at 6.7 µM; 320,000 compounds, 0.9% hits; AID 2235;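 active = inhibition above the mean inhibition of all tested compounds plus 3 SD, computed separately for each screening campaign, cut at about 15% in these data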
# Target sequence (P62136 whole entry, looked up): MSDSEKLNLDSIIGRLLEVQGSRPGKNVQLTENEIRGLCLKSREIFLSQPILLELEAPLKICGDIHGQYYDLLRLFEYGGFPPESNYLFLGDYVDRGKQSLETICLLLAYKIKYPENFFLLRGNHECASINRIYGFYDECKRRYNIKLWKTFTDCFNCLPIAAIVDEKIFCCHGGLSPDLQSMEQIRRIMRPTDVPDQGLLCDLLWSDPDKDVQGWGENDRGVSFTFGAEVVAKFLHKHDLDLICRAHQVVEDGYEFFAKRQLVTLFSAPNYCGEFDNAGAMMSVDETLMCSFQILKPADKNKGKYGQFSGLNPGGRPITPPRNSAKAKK
# Beta2AR ag CP1: agonists of human beta-2 adrenergic receptor; Am2.2-beta2AR cells, FAP surface receptor, flow cytometry; hits give low values; 1,100 compounds, 25% hits; shares compounds with Beta2AR agonist; AID 540358; percent response (surface receptor), % at 10 µM;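 active = surface receptor percent response at or below 58%, roughly 3 SD from nonfluorescent compounds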
# FAP fluor counter: counter-screen for beta-2AR agonists: fluorescence in Am2.2 cells. shares compounds with Beta2AR agonist. FAP fluorogen flow cytometry, fluorescence counterscreen; hits give low values. calls only at 10 µM. 1,100 tested, under 10 active. AID 588765;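 active = percent response below a set limit in fluorescence channel 1 and below 50% in channel 8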
# Numbers without * were called inactive; i = inactive; nt = no result shown. A selection: hits, their analogues and other compounds. The true share with any hit is near 2.9%.
SMILES,Beta2AR agonist,Granule exo inh,NadD block,GRK2 aptamer HTS,PP1 inh,Beta2AR ag CP1,FAP fluor counter
COC(=O)[C@H](CC(C)C)NC(=O)Cn1cnc2c(NCc3ccccc3)ncnc21,2,1,6,0,nt,nt,nt
CC1(C)CC(=O)c2c(O)cc(OCc3ccc(Br)cc3)cc2O1,2,3,-3,0,-2,nt,nt
CSc1ccccc1OCc1cc(C(=O)NC2CCc3ccccc32)no1 (centres undefined),2,5,7,0,-4,nt,nt
Cc1ccc2c(c1)c1c(n2CC(O)CNC(CO)(CO)CO)CCCC1 (centres undefined),2,0,-4,0,-3,nt,nt
COc1cc(C(=O)Nc2nc3ccccc3s2)ccc1OCc1c(C)noc1C,53*,-2,4,0,2,108,i
COCCNC(=S)N/N=C(\C)c1ccc(Cl)s1,5,7,-4,4,-3,108,i
Nc1ccc(C#Cc2ccc3oc4ccccc4c(=O)c3c2)cc1,3,-6,8,0,1,nt,nt
O=C(Nc1ccc(F)cc1)c1cccc(N2C(=O)c3ccccc3C2=O)c1,-10,4,-8,0,0,100,i
CNC(=S)N/N=C/c1cn(CCOc2cccc(OC)c2)c2ccccc12,10,25,-18,0,2,nt,nt
COc1ccc(-c2sc3cc4c(cc3c2C#Cc2cncn2C)OCO4)cc1,56*,-2,9,2,nt,90,i
Nc1cccc(C#Cc2ccc3c(=O)c4ccccc4oc3c2)c1,48*,3,6,0,3,28*,i
Cc1ccc(NNC(=O)Nc2ccc(Cl)cc2)nn1,-4,12,-2,2,2,nt,nt
CCC(NC(=O)c1cc(COc2cc(C)c(Cl)c(C)c2)on1)c1ccncc1 (centres undefined),-2,19,-6,3,7,nt,nt
CCCCOc1cccc(C(=O)Nc2ccc(NC(=O)c3cccs3)cc2)c1,79*,2,-2,1,-2,21*,i
COc1ccc2[nH]c3c(NCCC4=CCCCC4)ncnc3c2c1,45*,52,3,nt,nt,62,i
CC(/C=C/c1ccccc1)=N\NC(N)=S,-6,1,6,4,-3,91,i
COc1ccc(-c2sc3cc4c(cc3c2C#CC2(N)CCCCC2)OCO4)cc1,25,-8,11,0,11,nt,nt
Cc1ccc(C(=O)N(CC(=O)NC2CCCC2)c2ccccc2F)s1,nt,10,3,nt,nt,nt,nt
Cn1nnnc1Sc1ncnc2scc(-c3ccc(Cl)cc3)c12,85*,1,2,2,3,6.3*,i
Cc1ccccc1CNC(=O)c1cc(COc2ccc(F)cc2F)on1,-1,0,-8,1,2,nt,nt
CC(=O)N1c2ccccc2C(C)(c2ccccc2)CC1(C)C (centres undefined),54*,-2,0,3,-2,45*,i
COC(=O)CCCC(=O)OC,0,1,2,0,nt,nt,nt
COc1ccc(CN(C)C(=O)C2CCN(S(=O)(=O)c3cccs3)CC2)cc1F,2,-2,3,0,-7,nt,nt
COc1ccc(-c2csc3ncnc(Sc4nnnn4C)c23)cc1,1,-2,-3,4,nt,nt,nt
CN(C)CC/C=C1\c2ccccc2Sc2ccc(Cl)cc21,53*,-1,-3,0,2,97,i
SMILES,Beta2AR agonist,Granule exo inh,NadD block,GRK2 aptamer HTS,PP1 inh,Beta2AR ag CP1,FAP fluor counter
CNC(=O)c1nnn(Cc2ccccc2)c1NC(=O)C(F)(F)F,9,-2,-4,2,-2,nt,nt
CCN(CC)c1ccc(C2C3CCCCC3(O)CCN2CC(=O)N2CCCCC2)cc1 (centres undefined),5,-3,4,0,1,nt,nt
CCN(CC)c1ccc([C@H]2[C@@H]3CCCC[C@]3(O)CCN2CC(=O)NCc2ccco2)cc1,23,0,-3,0,-4,126,i
COc1ccc(OC)c(C2=NS(=O)(=O)N(C)C(C(=O)NCc3ccco3)=C2)c1,0,-2,-4,3,-5,nt,nt
COC(=O)CCCC(=O)N1CCC(CCC(=O)NCc2ccc(F)cc2)CC1,4,2,-2,1,-5,nt,nt
CCN(CC)CCNc1ncnc2c1[nH]c1ccc(OC)cc12,nt,nt,nt,0,-3,nt,nt
CC(=O)N1CCc2cc(C(=O)CN3CCN(c4cccc(Cl)c4)CC3)ccc21,57*,4,2,0,-1,9.1*,i
COc1ccc(/C=C/C(=O)NCCSCc2ccco2)cc1OC,-1,1,-4,0,-7,nt,nt
Cc1ccc(NC(=O)c2ncn(CC(=O)NCC(C)c3ccccc3)n2)cc1C (centres undefined),0,-3,2,2,nt,nt,nt
Cc1sc2ncnc(Sc3nnnn3-c3ccccc3)c2c1C,1,-1,-8,0,1,nt,nt
CCC(NC(=O)c1cc(COc2ccc(C)nc2)on1)c1ccc(C)cc1 (centres undefined),-3,-11,-3,0,-3,128,i
Clc1ccc(-n2nnnc2Sc2ncnc3sccc23)cc1,54*,2,5,1,4,35*,i
O=C(CNC(=O)c1cccc(N2C(=O)c3ccccc3C2=O)c1)Nc1ccc(F)c(F)c1,-7,21,-6,0,2,nt,nt
COCCn1ccc2c(OCC(=O)Nc3cccc(NC(C)=O)c3)cccc2c1=O,11,7,4,3,0,nt,nt
Cc1ccc(OCc2cc(C(=O)NC3CCc4ccccc43)no2)cn1 (centres undefined),-3,1,-1,0,nt,122,i
CCc1nc2c(OCc3ccc(OC(F)F)cc3)cccn2c1N(C)C(=O)c1ccc(OC)cc1,nt,7,7,nt,nt,nt,nt
COC(=O)c1ccc(COc2cc(O)c3c(c2)OC(C)(C)CC3=O)cc1,45*,2,-5,0,0,106,i
Cc1ccc(OCc2cc(C(=O)NCc3cc(F)ccc3C)no2)cn1,-11,-3,1,nt,nt,75,i
CC(=O)c1sccc1NC(=O)c1ccccc1C(=O)O,-6,1,-3,0,-6,nt,nt
CNCCCC12CCC(c3ccccc31)c1ccccc12,29,-1,-2,0,1,95,i
Nc1cc(N)nc(SCc2cc([N+](=O)[O-])cc3c2OCOC3)n1,55*,-2,1,0,0,10.0*,i
C[C@H]1CCCCO[C@@H](CN(C)C(=O)NC2CCCCC2)[C@@H](C)CN([C@@H](C)CO)C(=O)c2cc(NC(=O)Cc3ccccc3)ccc2O1,nt,2,0,nt,nt,nt,nt
CS/C(Nc1cc(Cl)ccc1Cl)=C(/C#N)C(=O)c1ccco1,34,7,-6,1,-1,nt,nt
Cc1ccc2c(c1)c1c(n2CC(O)CNC2CCCCC2)CCCC1 (centres undefined),53*,2,1,0,1,112,i
O=C(CCc1ccccc1)N1CCN(S(=O)(=O)c2cccs2)CC1,7,4,-2,1,0,nt,nt
